# From PubChem BioAssay AID764 (NMMLSC, 2007)
# Among all 190,000 compounds or so, about 220 (0.12%) were called active. Not shown: some 2% with an inconclusive outcome.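 Rule for the calls: active = GTP binding at least 20 percentage points away from the 100% baseline, in either direction, so actives lie on both sides; inconclusive = Compound likely fluorescent itself, or too few beads counted; inactive = the rest.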 The full list was thinned out, with actives kept by preference.
# Target: Ras-related C3 botulinum toxin substrate 1 (Homo sapiens) (UniProt P63000)
# Assay: GTP binding modulators of activated mutant Rac1, primary screen, biochemical, bead-based flow cytometry, multiplex, fluorescent GTP (AID 764)
# Conditions: GST-Rac1 activated beads, at 10 µM, actives lie on both sides, 100% means binding = to untreated wells
row,SMILES,percent activity (GTP binding)
1,CCC(C)N(C(=O)COC(=O)C1C(C(=O)OC)=C(C)NC(C)=C1C(=O)OC)C1CCS(=O)(=O)C1 (stereo unspecified),95% (inactive)
2,CCOC(=O)c1sc(/N=C/C2=C(O)CC(C)(C)CC2=O)c(C(=O)OCC)c1C,95% (inactive)
3,CCN1CCc2nc(NC(=O)c3cc(F)c(F)cc3Cl)sc2C1,95% (inactive)
4,CCOC(=O)CNc1nc(Cl)nc(Nc2ccccc2)n1,96% (inactive)
5,Cc1ccc(C)c(NC(=O)CCC(=O)N/N=C2/CC(=O)CC(C)(C)C2)c1,96% (inactive)
6,CCOc1cc(/C=N/NC(=O)c2ccc(CSc3nncn3C)cc2)ccc1OCC(=O)N1CCOCC1,93% (inactive)
7,O=C(Cc1ccc(Cl)cc1)NCc1nc(-c2ccccc2)no1,91% (inactive)
8,CN(C)CCOc1cccc(Br)c1,95% (inactive)
9,CC(CC(=O)C1C(C)C=CCC1(C)C)NNC(N)=O (stereo unspecified),95% (inactive)
10,CC(=O)c1c(-c2ccccc2)c2ccccc2[nH]c1=O,96% (inactive)
11,O=C(c1ccc(F)cc1)n1cc(C(=S)N2CCOCC2)c2ccccc21,98% (inactive)
12,CC(NC(=O)COC(=O)c1ccc(Cl)cc1O)c1ccc(F)cc1 (stereo unspecified),99% (inactive)
13,O=C1c2ccccc2C(=O)N1CCC(O)C[N+](=O)[O-] (stereo unspecified),98% (inactive)
14,Cc1ccc(SC(CC(=O)c2ccc(C(C)(C)C)cc2)C(=O)O)cc1 (stereo unspecified),74% (active)
15,CC(C)Oc1ccccc1C(=O)NC(CO)C(=O)O (stereo unspecified),96% (inactive)
16,COc1c(F)c(F)c(C(=O)O)c(Nc2ccccc2C)c1F,97% (inactive)
17,CN(C)c1ccc2c(=O)[nH][nH]c(=O)c2c1,99% (inactive)
18,COc1ccc(N2C(=O)CC(Nc3ccc(F)cc3)C2=O)c([N+](=O)[O-])c1 (stereo unspecified),93% (inactive)
19,Cn1cc(CN2CCCCC2c2ccccn2)c(-c2ccc3c(c2)OCCO3)n1 (stereo unspecified),97% (inactive)
20,CCOP(=O)(OCC)C(Nc1ccc([N+](=O)[O-])cc1)c1ccc(Cl)cc1 (stereo unspecified),92% (inactive)
21,COc1ccc(NC(=O)c2c(SC)nsc2SC)cc1,100% (inactive)

row,SMILES,percent activity (GTP binding)
1,CCC(=O)N1CCC(C(N)=O)(N2CCCCC2)CC1,96% (inactive)
2,Cn1c(N)c(C(=O)COC(=O)c2cnc(Cl)c(Cl)c2)c(=O)n(C)c1=O,93% (inactive)
3,CCN(CC)CCNC(=O)c1ccc(NC(=O)c2c(F)cccc2Cl)cc1,99% (inactive)
4,CC(C(=O)NCC1CCCCC1)N(C)Cc1cccc(Cl)c1 (stereo unspecified),95% (inactive)
5,CN1C=CC=C/C1=C1\SC(=S)N(Cc2ccccc2)C1=O,97% (inactive)
6,C1CC1Cc1noc(CN2CCN(CC3CC3)CC2)n1,94% (inactive)
7,CN(C)C(=O)c1cccn(Cc2cccc(C(F)(F)F)c2)c1=O,94% (inactive)
8,Cc1ccc(NC(=S)NC(=O)c2ccc(-c3ccccc3)cc2)c(C)c1,92% (inactive)
9,Cc1noc(C)c1/C=N/Nc1ccc2ccccc2n1,97% (inactive)
10,Cc1cccc(C)c1NC(=O)C1CCCN1C(=O)OC(C)(C)C (stereo unspecified),97% (inactive)
11,COc1cc(/C=C/C(=O)OCC(=O)NC(=O)NCc2ccccc2)ccc1OCC#N,90% (inactive)
12,COc1cccc(CNC(=O)CCC2CCCN(C(=O)c3ccoc3C)C2)c1 (stereo unspecified),95% (inactive)
13,COc1cc(/C=N/NC(=S)Nc2cccnc2)cc(OC)c1O,89% (inactive)
14,CCCN(CC(=O)Nc1ccccc1C)C(=O)c1cc(=O)[nH]c2ccccc12,95% (inactive)
15,CN(C)C(CNC(=O)c1cccc(C#N)c1)c1ccco1 (stereo unspecified),97% (inactive)
16,CCS(=O)(=O)c1ccc(O)c(NC(=O)COc2ccc(Cl)cc2)c1,95% (inactive)
17,CN(C)S(=O)(=O)c1ccc2oc(SCC(=O)Nc3ccccc3F)nc2c1,95% (inactive)
18,Brc1cc(/C=N/n2cnnc2)oc1Br,100% (inactive)
19,Cc1cc(C)c(C#N)c(N2CCC(C(N)=O)CC2)n1,98% (inactive)
20,CCCC(=O)NC(=S)Nc1ccc(CN2CCOCC2)cc1,95% (inactive)
21,C=CCN(CC=C)S(=O)(=O)c1ccc(C(=O)Nc2sc3c(c2C(N)=O)CCCCC3)cc1,100% (inactive)

row,SMILES,percent activity (GTP binding)
1,CCC(C)c1ccc(NC(=S)NCc2ccccn2)cc1 (stereo unspecified),94% (inactive)
2,COc1ccc(C2C(C#N)=C(N)N(c3ncn[nH]3)C3=C2C(=O)CCC3)cc1 (stereo unspecified),96% (inactive)
3,COc1ccc(/C=C/CN2CCCC(C(=O)c3cc(F)ccc3F)C2)cc1 (stereo unspecified),96% (inactive)
4,Cc1c(Br)c([N+](=O)[O-])nn1CC(=O)N1CCN(Cc2ccccc2)CC1,98% (inactive)
5,COc1ccc(C2=NN(c3ccccc3)C(c3cccs3)C2)cc1 (stereo unspecified),94% (inactive)
6,COCCCNC(NC(=O)c1ccc(OC)cc1)C(Cl)(Cl)Cl (stereo unspecified),95% (inactive)
7,O=C(Nc1ccc2c(c1)C(=O)OC2)Nc1cccc2ccccc12,96% (inactive)
8,Cc1ncc([N+](=O)[O-])n1CCOC(=O)c1ccc(Br)cc1,91% (inactive)
9,COc1ccc(OC)c(CNC(=O)c2cc(=O)[nH]c3ccc(S(=O)(=O)N4CCCC4)cc23)c1,95% (inactive)
10,COc1ccc(N(CC(=O)Nc2ccc(C)cc2C)S(=O)(=O)c2ccccc2[N+](=O)[O-])c(OC)c1,93% (inactive)
11,O=C(NC(=S)Nc1ccc(S(=O)(=O)Nc2ncccn2)cc1)c1cccc(Br)c1,92% (inactive)
12,CCN(CC)P(=O)(Nc1ccc(SC(F)F)cc1)c1ccc(N(C)C)cc1NC(=O)c1ccco1 (stereo unspecified),92% (inactive)
13,Cc1nn(CC2CC2)c(=O)n1N(C)c1ncc(C(F)(F)F)cc1Cl,96% (inactive)
14,CCc1ccc(N2CC(O)=C(c3nc4ccccc4c(=O)[nH]3)C2=N)cc1,94% (inactive)
15,CSc1ncccc1C(=O)NC1CCCCCC1,96% (inactive)
16,Cn1c(SCC(=O)NC2CCCCC2)nnc1-c1ccc(N)cc1,96% (inactive)
17,CCOC(=O)C1=NOC(Cn2cc(C(C)=O)c(=O)[nH]c2=O)C1 (stereo unspecified),92% (inactive)
18,O=C1N/C(=C/c2cccs2)C(=O)N1Cc1ccc(F)cc1,97% (inactive)
19,COc1cccc(CNn2cn[nH]c2=S)c1OCc1ccccc1,95% (inactive)
